“And” between values parts separate entries of the source, which are not always exact repeats. Identical values can stand only once. This is part of a sample that, as a whole, favours compounds with a hit. Of some 83,000 tested, about 20% had one in any assay.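 Negative percent growth values reflect cell death: -40 means 40% of the cells present at the start died, and -100 means all died.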 Unmarked numbers belong to inactive results. The source made the active and inactive calls. How the source made its calls: active means growth percent below 10; inactive means the rest.
Experiments:
Test in all cases: NCI-60 one-dose screen, 48 h (100 = growth as untreated, 0 = no growth, -100 = all killed)
Details in all cases: 10 µM unless noted
SR leukemia = system: SR leukemia
RPMI-8226 leukemia = system: RPMI-8226 leukemia
OVCAR-8 ovarian = system: OVCAR-8 ovarian
OVCAR-5 ovarian = system: OVCAR-5 ovarian
OVCAR-4 ovarian = system: OVCAR-4 ovarian
SK-OV-3 ovarian = system: SK-OV-3 ovarian
IGROV1 ovarian = system: IGROV1 ovarian
OVCAR-3 ovarian = system: OVCAR-3 ovarian
HS 578T breast = system: HS 578T breast
NCI/ADR-RES ovarian = system: NCI/ADR-RES ovarian
T-47D breast = system: T-47D breast
BT-549 breast = system: BT-549 breast
MDA-MB-435 melanoma = system: MDA-MB-435 melanoma
MCF7 breast = system: MCF7 breast
HCT-116 colon = system: HCT-116 colon
HCC-2998 colon = system: HCC-2998 colon
KM12 colon = system: KM12 colon
SW-620 colon = system: SW-620 colon

| Structure (SMILES) | growth (SR leukemia) | growth (RPMI-8226 leukemia) | growth (OVCAR-8 ovarian) | growth (OVCAR-5 ovarian) | growth (OVCAR-4 ovarian) | growth (SK-OV-3 ovarian) | growth (IGROV1 ovarian) | growth (OVCAR-3 ovarian) | growth (HS 578T breast) | growth (NCI/ADR-RES ovarian) | growth (T-47D breast) | growth (BT-549 breast) | growth (MDA-MB-435 melanoma) | growth (MCF7 breast) | growth (HCT-116 colon) | growth (HCC-2998 colon) | growth (KM12 colon) | growth (SW-620 colon) |
| --- | --- | --- | --- | --- | --- | --- | --- | --- | --- | --- | --- | --- | --- | --- | --- | --- | --- | --- |
| C=C1C(=O)O[C@@H]2[C@H]3[C@H](COC(C)=O)[C@@H](OC(C)=O)C[C@H]3C(=C)[C@@H](O)C[C@@H]12 | 72.6% | 76% | 92.1% | 97.2% | 110% | 108% | 101% | 80.9% | 92.4% | 98.6% | 90.5% | 94.2% | 101% | 76.8% | 75.7% | 109% | 99.8% |  |
| CCN(C(=O)N1CCN(c2cc3c(cc2F)c(=O)c(C(=O)O)cn3C2CC2)CC1)c1nc(-c2ccccc2)cs1 | 10% | 12.5% | 30.2% | 35.7% | 55.5% | 63.8% | 12.5% | 15.9% | 18.2% | 22.4% | 55.4% | -9.57% (active) | 27.3% | 14.9% | 6.31% (active) |  | 21.1% |  |
| Nc1nc(Cl)nc2c1ncn2C1OC(CO)C(O)C1O (stereo not drawn) | 56.8% | 104% and 96.1% | 22.9% and 29.3% | 90% and 105% | 94.4% and 87% | 41.3% and 68.1% | 78.9% and 75.1% | 86.9% | 108% | 29.6% and 40.2% | 93.5% and 107% | 40.2% | 49.2% and 53.5% | 37.8% and 33.8% | 41.9% and 43% |  | 60.1% and 86.2% |  |
| COc1ccc(CN2CCc3c(Cl)nc(N)nc3C2=O)c(OC)c1 | 3.87% [100 µM] (active) | 12.7% [100 µM] | 1.04% [100 µM] (active) | 45.1% [100 µM] | 15.2% [100 µM] | 8.93% [100 µM] (active) | -37.3% [100 µM] (active) | -22.4% [100 µM] (active) | 49.9% [100 µM] | 4.29% [100 µM] (active) | 12.8% [100 µM] | -20.3% [100 µM] (active) | 1.81% [100 µM] (active) | 6.65% [100 µM] (active) | -72.7% [100 µM] (active) | -85.9% [100 µM] (active) | 11.1% [100 µM] |  |
| O=C1N=c2ccccc2=C1c1sc(=S)n(C2CC(=O)N(c3ccc(Cl)cc3)C2=O)c1O (stereo not drawn) | 36.5% | 103% | 98.6% | 105% | 103% | 103% | 101% | 109% | 98.1% | 102% | 97.9% | 105% |  | 91.1% | 96.7% | 105% | 100% | 99.8% |
| Cc1ccc(Cc2cnc(NC(=O)c3cc(C)oc3C)s2)cc1 | 29.7% | 73.6% | 87.7% | 67.6% | 70.2% | 84.3% | 62% | 81.4% | 82.9% | 67.4% | 58.3% | 74% |  | 32% | 72.4% | 89.3% | 38.4% | 51.6% |
| CCCCC#Cc1c(/C=C(\CCCC)SCC)n(C)c(=O)[nH]c1=O | 93.4% | 85.5% | 76.8% | 99.3% | 90.7% | 106% | 73.6% | 88.5% | 95.9% | 95.6% | 84.4% | 100% | 104% | 48.5% |  | 104% | 113% |  |
| O=C1C(c2c[nH]c3ccccc23)=C(c2coc3cc(Br)ccc23)C(=O)N1O | 90.5% | 89.8% | 106% | 105% | 115% | 98.8% | 85.2% | 102% | 94.5% | 105% | 77.5% | 103% | 103% | 80.6% | 96.7% | 100% | 97.9% |  |
